{
  "source": "PubChem BioAssay (NCATS)",
  "note": "Inconclusive results are not listed. A number with no mark means an inactive call. Active and inactive are the calls of the source. Calls come from the whole dose curve; tested in HEK293 reporter line. % is set by controls: 0 for no effect and ±100 for the full control effect; potency is the fitted concentration of half-maximal effect.",
  "data": [
    {"experiment": "qHTS for Inhibitors of the Functional Ribonucleoprotein Complex (vRNP) of Lassa (LASV) Arenavirus: LASV Primary Screen - GLuc reporter signal (AID 1347082); note: nearly all actives have a fitted effect of over 60% in size", "conditions": "LASV minigenome vRNP, Gaussia luciferase reporter; series mostly up to 57.5 µM; activity change, negative = inhibition: at the top concentration", "values": [
      {"smiles": "CC(=O)Nc1nc(C)c(-c2ccc(Cl)c(S(=O)(=O)NCCO)c2)s1", "Potency": "2.43 µM (active)"},
      {"smiles": "Cc1nc(C(N)=O)nc2ccccc12", "activity change, negative = inhibition": "3.11%"},
      {"smiles": "CC1(C)C2CC1[C@@](C)(O)[C@H](O)C2", "note": "(some centres undefined)", "activity change, negative = inhibition": "-12.4%"},
      {"smiles": "CC(=O)OC[C@H]1O[C@@H](O[C@H]2C[C@]3(C)C(C[C@@H](O)C4C([C@]5(C)CC[C@@H](C(C)(C)O)O5)CC[C@]43C)[C@@]3(C)CC[C@H](O)C(C)(C)C23)[C@H](O[C@@H]2O[C@@H](C)[C@H](O)[C@@H](O)[C@H]2O)[C@@H](O)[C@@H]1O", "note": "(some centres undefined)", "activity change, negative = inhibition": "-15.1%"},
      {"smiles": "NC(C(=O)O)C1ON=C(Cl)C1O", "note": "(centres undefined)", "activity change, negative = inhibition": "3.23%"},
      {"smiles": "CC(C)=C[C@H]1C[C@H](C)[C@H]2CC[C@H](C)c3c(O[C@@H]4OC[C@@H](O)[C@H](O)C4O)c(O)c(C)c1c32", "note": "(some centres undefined)", "activity change, negative = inhibition": "-3.73%"},
      {"smiles": "CC1(C)C[C@H](O)[C@@]23C[C@@H](OC2=O)[C@]2(C)C(=CCC4[C@@]5(C)CC[C@H](O)C(C)(C)C5CC[C@]42C)[C@@H]3C1", "note": "(some centres undefined)", "activity change, negative = inhibition": "2.69%"},
      {"smiles": "CC12CCC(=O)C=C1C(O)CC1C2CCC2(C)C1CCC2(O)C(=O)CO", "note": "(centres undefined)", "activity change, negative = inhibition": "5.27%"},
      {"smiles": "CNCC(=O)O", "activity change, negative = inhibition": "3.98%"},
      {"smiles": "C=C[C@]1(C)C=C2C(=O)[C@@]3(O)OC(=O)[C@@]4(CCCC(C)(C)[C@H]34)[C@@]2(O)CC1", "activity change, negative = inhibition": "-27.1%"},
      {"smiles": "CC(C)=CCc1c(O)cc(O)c2c1OC(c1ccc(O)cc1)CC2=O", "note": "(centres undefined)", "activity change, negative = inhibition": "0.943%"},
      {"smiles": "COc1cc2c(cc1OC)[C@H]1C(=O)c3ccc4c(c3O[C@H]1CO2)C[C@@H](C(C)(C)O)O4", "activity change, negative = inhibition": "-12.5%"},
      {"smiles": "CC(C)COC(=O)c1ccccc1", "activity change, negative = inhibition": "10.3% [at 115 µM]"},
      {"smiles": "COc1ccc(-c2coc3cc(OC(C)=O)c(OC)cc3c2=O)cc1", "activity change, negative = inhibition": "-11.1%"},
      {"smiles": "CC1=CC=C(C(C)C)CC1", "activity change, negative = inhibition": "1.18% [at 115 µM]"},
      {"smiles": "N#CC(c1ccc(O)cc1)N1CCCCC1", "note": "(centres undefined)", "activity change, negative = inhibition": "8.7%"},
      {"smiles": "CC(=O)C1CCC2(O)C3CCC4=CC(=O)CCC4(C)C3CCC12C", "note": "(centres undefined)", "activity change, negative = inhibition": "-2.06%"},
      {"smiles": "Cc1ccc(C(C)C)cc1O", "activity change, negative = inhibition": "-2.69% [at 115 µM]"},
      {"smiles": "CC(=Cc1ccccc1)C=C1SC(=S)N(CC(=O)O)C1=O", "activity change, negative = inhibition": "1.92%"},
      {"smiles": "O=C1c2ccccc2C(=O)c2c(O)ccc(O)c21", "activity change, negative = inhibition": "-8.3%"},
      {"smiles": "O=C(/C=C/c1ccc(O)c(O)c1)O[C@@H]1C[C@](O)(C(=O)O)C[C@@H](O)[C@H]1O", "activity change, negative = inhibition": "0.648%"},
      {"smiles": "Cc1cc2c(c(CO)c1CCO)C(=O)[C@@H](C)[C@@H]2O", "activity change, negative = inhibition": "9.18%"},
      {"smiles": "COc1ccc(C(=O)OC2C[C@H]3CC[C@@H](C2)N3O)cc1OC", "note": "(some centres undefined)", "activity change, negative = inhibition": "0.996%"},
      {"smiles": "C=C1C[C@@]23CC4C5[C@@]6(C)C[C@H](O)C[C@@]57C2[C@H](O)[C@@H]1[C@H](O)[C@H]3[C@H]7N4C6", "activity change, negative = inhibition": "-1.02%"},
      {"smiles": "C[C@@]12C[C@@]3(O)O[C@@H](O1)[C@]1(COC(=O)c4ccccc4)[C@@H]3C[C@@]12O[C@@H]1O[C@H](CO)[C@@H](O)[C@H](O)[C@@H]1O", "activity change, negative = inhibition": "17.7%"},
      {"smiles": "CC1(C)CCC[C@@]2(C)CC=C(C(=O)O)[C@@H]3C[C@]312", "activity change, negative = inhibition": "-2.34%"},
      {"smiles": "COC(=O)c1c(C)cc(O)c(C=O)c1O", "activity change, negative = inhibition": "-3.2%"},
      {"smiles": "CCCCC/C=C\\C/C=C\\C[C@H](O)/C=C/C=C\\CCCC(=O)O", "activity change, negative = inhibition": "6.73% [at 0.757 µM]"},
      {"smiles": "CC1=C2C(=O)C3C(CC=C4CC(O)CCC43C)C2CCC12OC1CC(C)CNC1C2C", "note": "(centres undefined)", "activity change, negative = inhibition": "5.67%"},
      {"smiles": "C=CCc1c(OC)ccc2ccc(=O)oc12", "activity change, negative = inhibition": "8.75%"},
      {"smiles": "O=c1cc(CCc2ccccc2)oc2cccc(O)c12", "activity change, negative = inhibition": "-7.34%"},
      {"smiles": "COC(=O)C1=COC(O[C@H]2OC(CO)[C@H](O)C(O)C2O)[C@H]2C1C(=O)C[C@@H]2C", "note": "(some centres undefined)", "activity change, negative = inhibition": "1.71%"},
      {"smiles": "COc1cc2c(c(OC)c1CC=C(C)C)C[C@H](c1ccc(O)cc1O)CO2", "activity change, negative = inhibition": "1.8%"},
      {"smiles": "CC(C)NC(=O)NCCCCCCS(C)=O", "note": "(centres undefined)", "activity change, negative = inhibition": "-5.31%"},
      {"smiles": "CCCCCCCCCC(=O)OCC", "activity change, negative = inhibition": "-33.9% [at 115 µM]"},
      {"smiles": "CC(=O)OC[C@]12CCC(C)=C[C@H]1O[C@@H]1[C@H](O)[C@@H](OC(C)=O)[C@@]2(C)[C@]12CO2", "activity change, negative = inhibition": "-90.7%"},
      {"smiles": "CCCCCCCCOC(C)=O", "activity change, negative = inhibition": "1.77% [at 115 µM]"},
      {"smiles": "C#CCCCCCCCCCCCc1ccco1", "activity change, negative = inhibition": "-7.9%"},
      {"smiles": "FC(F)c1nc2ccccc2n1-c1nc(N2CCOCC2)nc(N2CCOCC2)n1", "Potency": "8.63 µM (active)"}
    ]}
  ]
}
